These molecules were tested on murine 3T3 fibroblasts (assay: primary screen, percent viability or growth; higher = less effect of the substance).
Protocol: Similarly, for measuring the cytotoxicity concentration (CC50) for 3T3 fibroblast cells, cultures were incubated with drugs for 72 hours and developed using Alamar Blue (Alamar Biosciences Inc, Sacramento, CA) as previously described.
`NS(=O)(=O)c1cc(C(=O)O)c(NCc2ccco2)cc1Cl` was tested, and the “Mammalian (3T3) cell % growth at 10 uM” value was 79.1%. `CC1(C)C(=O)C2OC2C2(C)C1CC(O)C1(C)C2CCC2(C)C(c3ccoc3)OC(=O)C3OC321` (stereo not drawn) was tested, and the “Mammalian (3T3) cell % growth at 10 uM” value was 77.3%. In the case of `COc1ccc(CCN2CCC(Nc3nc4ccccc4n3Cc3ccc(F)cc3)CC2)cc1`, the “Mammalian (3T3) cell % growth at 10 uM” value is reported as 100%. For `CC1(C)C=CC(=O)C2(C)C1CC(=O)C1(C)C2CCC2(C)C(c3ccoc3)OC(=O)C3OC321` (stereo not drawn), the “Mammalian (3T3) cell % growth at 10 uM” value was 100%. For `COC1=CC(=O)C(O)=C/C1=C\C=C\c1ccccc1`, the “Mammalian (3T3) cell % growth at 10 uM” value was 0.8%. `CCN(CC)CCOc1ccc(C(=C(Cl)c2ccccc2)c2ccccc2)cc1` was tested, and the “Mammalian (3T3) cell % growth at 10 uM” value was 100%. In the case of `COC(=O)C1(C)CCCC2(C)c3ccc(O)c(C(C)C)c3CCC12` (stereo not drawn), the “Mammalian (3T3) cell % growth at 10 uM” value is reported as 38.5%. In the case of `CC(=O)N1CCN(c2ccc(OC[C@H]3CO[C@](Cn4ccnc4)(c4ccc(Cl)cc4Cl)O3)cc2)CC1`, the “Mammalian (3T3) cell % growth at 10 uM” value is reported as 100%. `CSc1ccc2c(c1)C(N1CCN(C)CC1)Cc1ccccc1S2.O=C(O)/C=C\C(=O)O` (stereo not drawn) was tested, and the “Mammalian (3T3) cell % growth at 10 uM” value was 69.6%. For `COC(=O)CC1C2(C)CC34OC5(C)OC6(C7/C(=C(\OC)C(C)C)C(=O)OC(c8ccoc8)C7(C)C(OC(=O)C(C)C)C(OC)C6(O5)C13C)C(OC)C4(OC)C2OC(C)=O` (stereo not drawn), the “Mammalian (3T3) cell % growth at 10 uM” value was 53.4%. For `O=c1cc(-c2ccc(O)cc2)oc2cc(O)cc(O)c12`, the “Mammalian (3T3) cell % growth at 10 uM” value was 73.6%. With `O=C1C=C2C(=CCOC2O)O1` (stereo not drawn) the “Mammalian (3T3) cell % growth at 10 uM” value was 0.5%. `Oc1ccc(O)cc1` was tested, and the “Mammalian (3T3) cell % growth at 10 uM” value was 93.9%. With `COc1cc2c(cc1OC)C1C(=O)c3ccc4oc(C(C)C)cc4c3OC1CO2` (stereo not drawn) the “Mammalian (3T3) cell % growth at 10 uM” value was 39.7%. For `C#C[C@]1(O)CC[C@H]2[C@@H]3CCC4=Cc5oncc5C[C@]4(C)[C@H]3CC[C@@]21C`, the “Mammalian (3T3) cell % growth at 10 uM” value was 90.2%. In the case of `CCOC(=O)C(CCc1ccccc1)NC1CCc2ccccc2N(CC(=O)O)C1=O.Cl` (stereo not drawn), the “Mammalian (3T3) cell % growth at 10 uM” value is reported as 66.8%. In the case of `O=c1c(O)c(-c2ccccc2)oc2ccccc12`, the “Mammalian (3T3) cell % growth at 10 uM” value is reported as 85.7%. With `CCC1(O)CC(O)c2c(cc3c(c2O)C(=O)c2c(O)ccc(O)c2C3=O)C1C(=O)OC` (stereo not drawn) the “Mammalian (3T3) cell % growth at 10 uM” value was 46.5%. With `Cc1ccc(C(=O)C(C)CN2CCCCC2)cc1` (stereo not drawn) the “Mammalian (3T3) cell % growth at 10 uM” value was 0.2%. With `COC(=O)c1cc(O)c(=O)c2c(O)c(O)ccc2c1` the “Mammalian (3T3) cell % growth at 10 uM” value was 92.2%. With `C[C@@H]1[C@H](O)[C@@H](C)/C=C/C=C/C=C/C=C/C=C/C=C/C=C/[C@H](O[C@@H]2O[C@H](C)[C@@H](O)[C@H](N)[C@@H]2O)C[C@@H]2O[C@](O)(C[C@@H](O)C[C@@H](O)[C@H](O)CC[C@@H](O)C[C@@H](O)CC(=O)O[C@H]1C)C[C@H](O)[C@H]2C(=O)O` the “Mammalian (3T3) cell % growth at 10 uM” value was 89.7%. With `Cl.Cl.O=C1c2c(O)ccc(O)c2C(=O)c2c(NCCNCCO)ccc(NCCNCCO)c21` the “Mammalian (3T3) cell % growth at 10 uM” value was 14%. With `CC(C)=CCc1c2c(c3occ(-c4ccc(O)cc4)c(=O)c3c1O)C=CC(C)(C)O2` the “Mammalian (3T3) cell % growth at 10 uM” value was 30.6%. With `Cc1cccc2c3c(ccc12)C1=C(C(=O)C3=O)[C@@H](C)CO1` the “Mammalian (3T3) cell % growth at 10 uM” value was 77.1%. `Clc1ccccc1C(c1ccccc1)(c1ccccc1)n1ccnc1` was tested, and the “Mammalian (3T3) cell % growth at 10 uM” value was 100%. `COc1ccc2c(c1)OCC(Cc1ccc(OC)c(OC)c1)C2=O` (stereo not drawn) was tested, and the “Mammalian (3T3) cell % growth at 10 uM” value was 84.5%. `CC(=O)OC1CCC2(C)C(CC(OC(C)=O)C3(C)C2CCC2(C)C(c4ccoc4)OC(=O)C4OC423)C1(C)C` (stereo not drawn) was tested, and the “Mammalian (3T3) cell % growth at 10 uM” value was 96.7%. For `COc1c(C)c2c(c(O)c1C/C=C(\C)CCC(=O)O)C(=O)OC2`, the “Mammalian (3T3) cell % growth at 10 uM” value was 97.2%. With `CC[C@@]1([C@@H]2O[C@@H]([C@H]3O[C@@](O)(CO)[C@H](C)C[C@@H]3C)C[C@@H]2C)CC[C@H]([C@]2(C)CC[C@]3(C[C@H](O)[C@@H](C)[C@@H]([C@@H](C)[C@@H](OC)[C@H](C)C(=O)O)O3)O2)O1` the “Mammalian (3T3) cell % growth at 10 uM” value was 41.3%. `Oc1ccc2c(c1)O[C@H](c1ccc(O)c(O)c1)[C@@H](O)C2` was tested, and the “Mammalian (3T3) cell % growth at 10 uM” value was 97.8%. In the case of `C[C@@](Cc1ccc(O)c(O)c1)(NN)C(=O)O`, the “Mammalian (3T3) cell % growth at 10 uM” value is reported as 17.7%. `CN1CCc2c(c3ccccc3n2Cc2ccccc2)C1.O=S(=O)(O)c1cccc2c(S(=O)(=O)O)cccc12` was tested, and the “Mammalian (3T3) cell % growth at 10 uM” value was 100%. In the case of `C[C@H]1CC[C@]2(NC1)O[C@H]1C[C@H]3[C@@H]4CC[C@H]5C[C@@H](O[C@@H]6O[C@H](CO)[C@H](O[C@@H]7O[C@H](CO)[C@@H](O)[C@H](O[C@@H]8OC[C@@H](O)[C@H](O)[C@H]8O)[C@H]7O[C@@H]7O[C@H](CO)[C@@H](O)[C@H](O)[C@H]7O)[C@H](O)[C@H]6O)CC[C@]5(C)[C@H]4CC[C@]3(C)[C@H]1[C@@H]2C`, the “Mammalian (3T3) cell % growth at 10 uM” value is reported as 0.1%.
